Reference: PubChem BioAssay AID449766 (NMMLSC, 2010)
Activity calls are given as the source filed them.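 How the source made its calls: active means compound whose curve gives half-maximal concentration under 30 µM, top-dose inhibition above a set limit, tight estimate; inactive means the rest.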

Target: Integrin alpha-4 (Homo sapiens) (UniProt P13612)
Test: VLA-4 allosteric modulator potency, dose response, cell-based, U937, HUTS-21 LIBS antibody, flow cytometry (AID 449766)
Conditions: U937 cells, HUTS-21 LIBS mAb binding; series mostly up to 20 µM; inhibition: at the top concentration

Sequence of Integrin alpha-4 (Homo sapiens) (P13612 whole entry, looked up): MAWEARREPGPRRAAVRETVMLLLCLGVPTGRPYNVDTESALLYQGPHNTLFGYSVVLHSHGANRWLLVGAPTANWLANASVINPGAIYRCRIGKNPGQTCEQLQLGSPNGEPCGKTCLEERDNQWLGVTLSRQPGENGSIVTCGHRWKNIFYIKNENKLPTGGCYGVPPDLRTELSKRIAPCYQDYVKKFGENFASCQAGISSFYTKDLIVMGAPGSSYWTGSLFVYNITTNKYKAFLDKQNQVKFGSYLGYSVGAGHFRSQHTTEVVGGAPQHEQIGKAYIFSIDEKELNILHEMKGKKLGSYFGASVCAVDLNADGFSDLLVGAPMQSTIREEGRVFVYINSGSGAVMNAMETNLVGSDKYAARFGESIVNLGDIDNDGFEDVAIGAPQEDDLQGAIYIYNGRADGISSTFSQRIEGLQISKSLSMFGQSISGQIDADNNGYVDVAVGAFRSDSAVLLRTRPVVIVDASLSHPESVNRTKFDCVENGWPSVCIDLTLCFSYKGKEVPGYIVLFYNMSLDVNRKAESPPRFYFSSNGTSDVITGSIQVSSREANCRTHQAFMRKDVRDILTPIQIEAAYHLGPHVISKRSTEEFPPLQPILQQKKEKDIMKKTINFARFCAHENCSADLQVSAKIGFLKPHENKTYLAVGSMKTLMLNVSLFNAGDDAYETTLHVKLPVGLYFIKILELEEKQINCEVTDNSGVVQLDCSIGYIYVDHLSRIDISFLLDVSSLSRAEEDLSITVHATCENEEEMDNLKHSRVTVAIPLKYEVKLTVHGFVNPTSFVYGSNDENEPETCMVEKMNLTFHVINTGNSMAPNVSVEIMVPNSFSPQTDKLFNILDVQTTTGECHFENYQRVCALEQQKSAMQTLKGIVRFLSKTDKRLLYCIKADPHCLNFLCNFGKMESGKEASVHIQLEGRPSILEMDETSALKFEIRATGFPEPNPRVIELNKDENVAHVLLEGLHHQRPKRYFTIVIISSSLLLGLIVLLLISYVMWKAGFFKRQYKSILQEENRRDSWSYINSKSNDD

inhibition, inactive:
COCCNC(=O)/C(C#N)=C/c1ccc(C(=O)O)cc1 6.86%
COc1ccc(S(=O)(=O)Nc2c(F)cccc2F)cc1 -2.92%
CCOc1ccc(C(=O)c2cc([N+](=O)[O-])ccc2N2CCOCC2)cc1 10.1%
Cc1ccc(C(=O)c2cc([N+](=O)[O-])ccc2N2CCOCC2)c(C)c1 27%
O=C(c1ccccc1)c1cc([N+](=O)[O-])ccc1N1CCOCC1 2.35%
CC(C)Oc1ccccc1C1CC(=O)Nc2cc3c(cc21)OCO3 (stereo not given) 8.88%
Nc1cc(S(=O)(=O)Nc2ccc(Br)cc2)ccc1Cl -7.23%
COc1cc2c(cc1OC)C(c1ccc(Br)cc1)CC(=O)N2 (stereo not given) 3.41%
CCCCNC(=O)/C(C#N)=C/c1ccc(C(=O)OC)cc1 6.29%
COc1cc(NC(=O)c2cc(S(=O)(=O)N3CCCCC3)ccc2N2CCOCC2)cc(OC)c1 7.5%
COc1cccc(-c2sc3ccc(OC)cc3c2-c2ccc(OCCN3CCCC3)cc2)c1 25.2%
CCCCN1C(=O)C(=O)c2cc(Cl)ccc21 7.15%
O=C(Nc1ccc(OC(F)F)cc1)c1cc(S(=O)(=O)N2CCCCC2)ccc1N1CCOCC1 8.79%
COCCNC(=O)/C(C#N)=C/c1c(F)cccc1Cl 14.6%
Nc1ccc(NS(=O)(=O)c2ccccc2)cc1 1.69%
CCOCCCNC(=O)/C(C#N)=C/c1cc(Br)c(O)c(Br)c1 -4.08%
Cc1ccc(C)c(NC(=O)c2cc(S(=O)(=O)N3CCCCC3)ccc2N2CCOCC2)c1 4.56%
COc1ccccc1-c1sc2cc3c(cc2c1-c1ccc(OCCN2CCCCC2)cc1)OCO3 35.6%
CCOc1cccc(C2CC(=O)Nc3cc(OC)c(OC)cc32)c1 (stereo not given) 10.7%
CCCOc1ccccc1C1CC(=O)Nc2cc3c(cc21)OCO3 (stereo not given) 20.1%
Cc1ccc(C(=O)c2cc([N+](=O)[O-])ccc2N2CCOCC2)cc1C 12.6%
COc1cccc(C2CC(=O)Nc3cc(OC)c(OC)cc32)c1 (stereo not given) -6.66%
Cc1ccc(S(=O)(=O)Nc2ccc(N(C)C)cc2)cc1 -2.63%
COCCNC(=O)/C(C#N)=C/c1cccc(/C=C(\C#N)C(=O)NCCOC)c1 35.2%
COc1ccc(-c2sc3ccccc3c2-c2ccc(OCCN3CCOCC3)cc2)cc1 4.56%
Cc1ccc(NS(=O)(=O)c2ccc(-c3cnc(C4CC4)o3)cc2)c(C)c1 12.3%
COc1ccc(-c2sc3cc4c(cc3c2-c2ccc(OCCN3CCOCC3)cc2)OCO4)cc1 7.5%
Nc1cccc(S(=O)(=O)Nc2ccccc2)c1 16.8%
COc1ccc(C)cc1S(=O)(=O)Nc1cccc(C)c1 1.97%
COC(=O)[C@@H]1[C@@H](C#N)C2(c3ccccc3-c3ccccc32)N(c2ccc(Cl)cc2)N1C#N 10.6% [at 6.6 µM]
CCOc1ccc(S(=O)(=O)Nc2cc(OC)ccc2OC)cc1 -4.93% [at 0.74 µM]
COc1ccc(C2=Nn3c(nnc3-c3ccc(OC)cc3)SC2)cc1 4.28%
O=C(Oc1ccc(F)cc1C(=O)/C=C/c1cccs1)c1cccc([N+](=O)[O-])c1 -28.2%
COc1ccc(C2CC(=O)Nc3cc(OC)c(OC)cc32)cc1Br (stereo not given) -5.69%
O=C(Nc1ccccc1Cl)c1cc(S(=O)(=O)N2CCCCC2)ccc1N1CCOCC1 -7.81% [at 0.25 µM]
